Sampled rows, rich in hits. Any-hit rate of the full collection: about 10%.
G9a inh = qHTS Assay for Inhibitors of Histone Lysine Methyltransferase G9a | G9a H3K9 monomethylation, AlphaScreen, 2 h | Potency, µM (doses to about 102 µM), inactives show at the top dose activity, negative = inhibition, usual class: inhibitors | hit rate 8.8% among 350,000; further: potency means the concentration at half of the fitted maximal effect; on the % scale 0 is the no-effect control and ±100 the full control effect; nearly all actives have a fitted effect of over 75% in size
Target sequence (Q96KQ7 913-1193 limits assumed): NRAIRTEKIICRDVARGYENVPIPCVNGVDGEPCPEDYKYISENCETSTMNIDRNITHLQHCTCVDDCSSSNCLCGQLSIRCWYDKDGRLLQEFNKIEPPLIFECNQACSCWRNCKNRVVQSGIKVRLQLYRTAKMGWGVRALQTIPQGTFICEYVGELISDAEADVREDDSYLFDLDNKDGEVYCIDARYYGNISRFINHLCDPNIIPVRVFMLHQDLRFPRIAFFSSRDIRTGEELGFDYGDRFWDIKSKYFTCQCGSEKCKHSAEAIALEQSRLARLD
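G9a (20 nM) preincubated 15 min RT with compounds, then 500 nM biotinylated H3K9 peptide and 20 uM SAM added; 2 h RT reaction. Monomethyl-H3K9 product detected by AlphaScreen with anti-H3K9me1 antibody, streptavidin donor and anti-rabbit IgG acceptor beads.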
BAZ2B block = qHTS Assay for Inhibitors of BAZ2B; AlphaScreen BAZ2B-H3K14Ac peptide displacement; AID 504333, 2011; hit rate 4.4% among 360,000; Potency, µM (highest dose often 114 µM), for the others: at the top dose activity change, negative = inhibition, usual class: inhibitors; Bromodomain adjacent to zinc finger domain protein 2B (Homo sapiens), Q9UIF8; further: potency means the concentration at half of the fitted maximal effect; on the % scale 0 is the no-effect control and ±100 the full control effect; nearly all actives have a fitted effect of over 60% in size
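AlphaScreen displacement: compounds (up to 110uM) incubated 30 min at room temperature with a preformed 50 nM BAZ2B/50 nM biotinylated H3K14Ac peptide complex in PBS pH 7.4 with Tween-20. Donor and acceptor beads at 10 ug/mL final added, 20 min light-protected before reading.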
JMJD2A Tudor inh = qHTS Assay for Inhibitors of JMJD2A-Tudor Domain. hit rate 4.4% among 390,000. Lysine-specific demethylase 4A (Homo sapiens), O75164. AlphaScreen JMJD2A-Tudor / H3K4me3 peptide binding. Potency, µM (highest dose often 114 µM), inactives show at the highest dose activity change, negative = inhibition, actives largely listed as inhibitors; further: potency means the concentration at half of the fitted maximal effect; on the % scale 0 is the no-effect control and ±100 the full control effect; nearly all actives have a fitted effect of over 50% in size
CtBP-E1A blk = qHTS Assay for Inhibitors of the CtBP/E1A Interaction. CtBP / adenovirus E1A interaction (AlphaScreen). AlphaScreen GST-E1A/His-CtBP binding, 1536-well; active compounds read low. activity change, % (test concentration not listed). hit rate 0.49% among 340,000; in the data active means activity change below about -65%; inconclusive means mostly about -30% to -63%; further: on the % scale 0 is the no-effect control and ±100 the full control effect
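Protein mix (5X: 125 nM each GST-E1A, His-CtBP) was incubated with pinned compound 2 h at 37 deg C in dark, in 50 mM Tris pH 8.0 buffer with 300 mM NaCl. Glutathione donor and nickel acceptor beads followed; AlphaScreen signal read after 1 h.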
HP1b binding inh = HTS for Inhibitors of HP1-beta Chromodomain Interactions with Methylated Histone Tails | Chromobox protein homolog 1 (Homo sapiens), P83916 | AlphaScreen HP1-beta / biotin-H3K9me3 peptide binding | Potency, µM (series often up to 114 µM), for inactives: top-dose activity change, negative = inhibition, hits mostly inhibitors | hit rate 0.56% among 390,000 | AID 540317, 2011; further: potency means the concentration at half of the fitted maximal effect; nearly all actives have a fitted effect of over 70% in size
Target sequence (P83916 whole entry, looked up): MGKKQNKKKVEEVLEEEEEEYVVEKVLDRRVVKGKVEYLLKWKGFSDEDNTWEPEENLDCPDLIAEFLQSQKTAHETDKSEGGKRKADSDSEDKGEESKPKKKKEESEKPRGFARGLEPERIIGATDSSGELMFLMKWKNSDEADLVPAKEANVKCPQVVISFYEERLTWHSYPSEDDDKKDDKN
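HP1-beta protein (50 nM final) preincubated 30 min at room temperature with biotinylated H3(1-18)K9me3 peptide (50 nM) in PBS pH 7.4, 0.01% Tween-20, then compound added for 30 min. AlphaScreen streptavidin donor/nickel chelate acceptor beads (10 ug/mL final), 30 min dark, luminescence read.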
Six1-Eya2 inh = qHTS Assay for Inhibitors of the Six1/Eya2 Interaction. Homeobox protein SIX1 (Homo sapiens) + Protein phosphatase EYA2 (Homo sapiens), …. AlphaScreen GST-Six1/His-Eya2 binding, biochemical; active compounds read low. activity change, % (concentration not given with the values). hit rate 0.56% among 360,000; in the data active means activity change below about -65%; inconclusive means mostly about -30% to -63%; further: on the % scale 0 is the no-effect control and ±100 the full control effect
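AlphaScreen with GST-Six1 and His-Eya2 (5X mix: 250 nM and 500 nM), glutathione donor and nickel acceptor beads; buffer 50 mM Tris pH 8.0, 300 mM NaCl, 1 mM TCEP; 1 h at 37 C in the dark.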
The depositor's hits bear a star; u = inconclusive; x = no result shown; ! = repeats disagree; [ ] = another dose, or the depositor's remark. Unless noted, the call rests on the fitted dose curve; in most records, active means well fitted inhibition curve with a large enough effect; inconclusive means small, poorly fitted or top-dose-only effect; inactive means no such curve, though single readings can be large or run the other way.

SMILES	G9a inh	BAZ2B block	JMJD2A Tudor inh	CtBP-E1A blk	HP1b binding inh	Six1-Eya2 inh
Cc1ccc(/C=C2/C(=O)NC(=O)N(CCc3ccc(F)cc3)C2=O)s1	-22%[59 µM]	1%	u	10	32%	2
CN(C)c1ccc(/C=C/C=C/c2sc3ccccc3[n+]2C)cc1	u	u	u	6	u	6
COc1ccc(CCNCc2c(OC)ccc3ccccc23)cc1	14µM*	35µM*	22µM*	x	u	-7
CCOc1cc2c(cc1OCC)-n1cccc1C(c1cccc(OCC)c1O)NC2 (centres undefined)	45µM*	u	45µM*	-25	u	-6
O=C1OC(c2ccc(O)c(S(=O)(=O)O)c2)(c2ccc(O)c(S(=O)(=O)O)c2)c2c(Br)c(Br)c(Br)c(Br)c21	-2%[59 µM]	x	x	x	x	x
CNCCc1cnc[nH]1	21%[59 µM]	x	x	x	x	x
COCOC1CCC2C3CCC4=CC(=O)CCC4=C3C=CC12C (centres undefined)	x	x	79µM*	12	u	-8
CNC(=S)N(C)CCc1cc2c(c(OC)c1C=C1C(=O)NC(=O)NC1=O)OCO2	79µM*	u	0%	5	41%	2
CC(=O)O[C@H]1[C@H]2[C@@H](OC(=O)Cc3ccccc3)[C@@H](C)C[C@]2(OC(C)=O)C(=O)/C(C)=C/[C@@H]2[C@H](CC[C@@]13CO3)C2(C)C	12%[59 µM]	x	x	x	x	x
CNC(C)[C@@H](O)c1ccc(O)cc1 (some centres undefined)	-10%[12.7 µM]	x	x	x	x	x
Nc1ncnc2c1ncn2[C@@H]1O[C@@H]2CO[P@](=O)(S)O[C@H]2[C@H]1O	9%[59 µM]	x	x	x	x	x
Cc1ccc(N2C(=O)/C(=C/c3ccc(CN(CCC#N)S(C)(=O)=O)o3)C(=O)NC2=S)cc1C	8.9µM*	40µM*	x	x	x	x
Cc1ccccc1CN1CCN(c2ccc(Cl)cc2)CC1	13µM*	u	4µM*	5	-12%	-2
CC1(C)CC2CC(C)(CN2S(=O)(=O)c2cccc(C(=O)OCC(=O)NC(N)=O)c2)C1 (centres undefined)	0%[0.501 µM]	-4%	-6%	0	68%	-16
CN1CCC2(CC1)CCN(C(=O)Oc1ccccc1)CC2	4%[12.7 µM]	x	x	x	x	x
CCN(CCO)c1ccc(N=Cc2c(O)n(C)c(=S)[nH]c2=O)cc1	35µM*	56µM*	u	0	14%	-9
CCN(CC)CCOC(=O)C(O)(c1ccccc1)c1ccccc1	28%[59 µM]	-4%	-16%	5	22%	2
COc1ccccc1N1CCN(C(=O)c2cc3c(-c4ccccc4F)nn(C)c3s2)CC1	u	x	-34%	x	14%	x
CCOP(=O)(OCC)/C(=N/OC(=O)c1ccc(Cl)cc1Cl)C(N)=O	50µM*	-2%	-3%	-3	76%	14
CCCN(CCC)C1Cc2cc(OC)c(OC)cc2C1	20%[59 µM]	x	-36%	0	13%	0
COc1ccc(-c2nc(CN3C(=O)CN=C(c4ccccc4)c4cc(Cl)ccc43)c(C)o2)cc1	-35%[59 µM]	-10%	4%	x	43%	x
Cc1ccc(CN(Cc2ccccc2)C(=S)NCC(=O)N2CCC3(CC2)OCCO3)o1	50µM*	u	-35%	5	-13%	-11
CCOc1ccc2c3c1O[C@H]1[C@@H](O)C=C[C@H]4[C@@H](C2)N(C)CC[C@@]341	-44%[2.33 µM]	x	x	x	x	x
NNc1ccccc1	31%[59 µM]	x	x	x	x	x
O=C1NC(=S)N(c2ccc(Br)cc2)C(=O)/C1=C/N1CCN(C(=O)c2ccco2)CC1	45µM*	-33%	-29%	x	4%	-3
SMILES	G9a inh	BAZ2B block	JMJD2A Tudor inh	CtBP-E1A blk	HP1b binding inh	Six1-Eya2 inh
CCOP(=O)(CN(CC)CCNP(=O)(OCC)OCC)OCC	50µM*	12%[57.1 µM]	u	-2	17%	-3
CN(Cc1ccccc1)C(=C(Cl)Cl)/C(=C1/NCCN1Cc1ccc(Cl)nc1)[N+](=O)[O-]	50µM*	-10%	-26%	6	14%	-5
Nc1ccc(N2CCN(Cc3ccccc3Cl)CC2)c(Cl)c1	u	45µM*	-8%[11.4 µM]	-20	u	-20
Cc1cc(S(=O)(=O)NCC(C)C)ccc1OCC(=O)N1CCN(Cc2ccccc2)CC1	-40%[12.7 µM]	-5%	-16%	7	-1%	11
O=C(c1ccccc1)c1cn(CC(=O)N2CCCC2)c2ccccc12	-1%	-5%	-14%	3	25%	5
c1ccc(-c2nc(N3CCOCC3)s[n+]2-c2ccccc2)cc1	1.1µM*	-33%	18µM*	7	u	4
COc1ccc(C(=O)NC(=S)NNC(=O)c2cccnc2)cc1	u	13%	-9%	-14	18%	-9
COc1ccc(C(=O)CC2(CC(=O)c3ccc(OC)cc3)C(=O)N(C)C(=O)N(C)C2=O)cc1	40µM*	1%	-4%	8	37%	4
O=C1NC(=O)N(c2ccccc2F)C(=O)/C1=C/c1ccc(Oc2ccc([N+](=O)[O-])cn2)cc1	20µM*	56µM*	u	-5	-3%	2
C[C@@H]1C[C@H]2OC(=O)C3(CO3)[C@H]2[C@H](O)[C@]2(C)C(=O)C3OC3[C@@H]12 (some centres undefined)	11%[59 µM]	6%	x	x	x	x
CN1C(=O)C(c2ccc([N+](=O)[O-])cc2[N+](=O)[O-])C(=O)N(C)C1=O	8%[2.33 µM]	50µM*	u	x	18%	-3
COc1cc(/C=N/NC(=O)c2cnccn2)cc(OC)c1OC	u	-6%	9%	1	-7%	-10
CCn1ncc(-c2ccnc3cc(C(=O)O)nn23)c1C	u	32µM*	25µM*	1	15%	u
NC(=O)c1ccc(N=Nc2c(O)[nH]c(=O)[nH]c2=O)cc1	18%	-2%	x	x	x	x
Cc1ccc(Cn2cccc(C(=O)Nc3ccc4c(c3)OCCO4)c2=O)cc1	-21%[59 µM]	-12%	-20%	x	16%	x
Nn1c(Cc2cccc3ccccc23)n[nH]c1=S	3.5µM*	-34%	10µM*	x	u	3
C=CCn1c(O)c(C(CC)=Nc2ccccc2NC(C)=O)c(=O)[nH]c1=O	1.4µM*	-11%	-22%	44	59%	0
C[C@H]1C(=O)O[C@@H]2CCN3CC=C(COC(=O)[C@@](C)(O)[C@@]1(C)O)[C@H]23	23%[21.5 µM]	x	x	x	x	x
O=c1[nH]c(=S)n(Cc2ccco2)c(O)c1C=NCc1cccs1	3.5µM*	5µM*	u	-12	u	-4
O=C(Cc1ccccc1)N1CCN(Cc2cccnc2)CC1	6.3µM*	32µM*	4.5µM*	6	-45%	6
Cc1nn(C)c(C)c1P(=S)(c1c(C)nn(C)c1C)N(C)C	14µM*	-30%	-11%	5	-4%	2

Assay outcomes (PubChem BioAssay)
